Assays:
[1] = target: T1, Aspartate--tRNA(Asp/Asn) ligase (Mycobacterium tuberculosis (strain ATCC 25618 / H37Rv)) (UniProt P9WFW3); assay: Assay for Asp RNA synthetase-1 from Mycobacterium tuberculosis; type: functional; design: scale not given: direction of the effect not stated beside the values; settings: 30 µM; note: in the data most compounds retested in dose-response had high values
T1 sequence (whole entry): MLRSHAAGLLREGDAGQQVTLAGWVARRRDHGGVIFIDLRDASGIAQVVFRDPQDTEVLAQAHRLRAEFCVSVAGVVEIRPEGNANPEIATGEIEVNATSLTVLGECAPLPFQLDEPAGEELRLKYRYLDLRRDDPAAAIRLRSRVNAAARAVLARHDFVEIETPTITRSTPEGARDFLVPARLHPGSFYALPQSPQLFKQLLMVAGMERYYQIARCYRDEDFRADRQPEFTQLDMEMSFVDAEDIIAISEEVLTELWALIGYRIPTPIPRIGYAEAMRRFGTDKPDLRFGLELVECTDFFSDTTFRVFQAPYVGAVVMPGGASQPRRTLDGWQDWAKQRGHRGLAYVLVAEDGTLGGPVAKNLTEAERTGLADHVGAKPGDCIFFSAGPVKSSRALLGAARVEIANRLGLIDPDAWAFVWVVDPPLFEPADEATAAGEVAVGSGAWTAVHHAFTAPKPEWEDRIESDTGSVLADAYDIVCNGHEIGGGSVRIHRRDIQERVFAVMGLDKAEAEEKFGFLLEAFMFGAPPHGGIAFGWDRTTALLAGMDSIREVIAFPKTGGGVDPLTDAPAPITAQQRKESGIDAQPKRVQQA

[2] = target: Shiga toxin 2 (Escherichia coli O157:H7) (UniProt P09385+P09386); assay: E. coli 0.157:H7 Shiga Toxin SOP - stx2 screening assay; type: functional; design: scale not given: direction of the effect not stated beside the values; settings: 30 µM

| Compound | Percent Effect [1] [%] | Percent Effect [2] [%] |
| --- | --- | --- |
| CN(Cc1ccc(F)cc1)C(=O)CN1CCCC(Cn2cncn2)C1 (centres undefined) | -5.51 | 5.36 |
| CN(Cc1nccn1CC(F)(F)F)C(=O)c1cccc(C#N)c1 | 1.68 | -1.08 |
| CC(O)CN1CCN(C(=O)c2ccc(Br)o2)CC1 (centres undefined) | -2.21 | 22.8 |
| CCCC(Nc1c(C#N)c(=O)n(C)c(=O)n1C)c1ccc(F)cc1F (centres undefined) | -3.88 | 4.48 |
| NC(=O)C1CN(Cc2c[nH]cn2)CCN(C2CCOCC2)C1 (centres undefined) | -0.938 | -0.548 |
| Cc1occc1C(=O)N1CCc2c(COCC3CC3)cncc2C1 | -0.443 | -11.9 |
| CC(C)N1CCCC(CCCc2ccccn2)(C(=O)O)C1 (centres undefined) | 1.98 | 9.97 |
| CNCC(=O)N1CCCC(c2nccnc2Oc2cccc(F)c2)C1 (centres undefined) | 1.72 | 4.34 |
| COc1cc(C)nc(N2CCN(C(=O)CNC(C)(C)C)CC2)n1 | -2.1 | -32.2 |
| Cc1cc(S(=O)(=O)N2CCC(S(C)(=O)=O)CC2)ccc1F | 1.15 | -4.34 |
| CC(C)CCn1c(=O)nc2n1C(=O)N(c1ccc(F)cc1)C2 | -0.24 | -15.1 |
| O=C([C@@H]1COC[C@H]2CN(C3CCOCC3)C[C@H]21)N1CCCCO1 | 6.99 | -23.5 |
| OC(CN1CCN(Cc2nnc(C3CC3)o2)CC1)c1ccccc1 (centres undefined) | -1.28 | 6.16 |
| CC(=O)N1C[C@H](NC(=O)c2cscn2)[C@@H]2OCCC[C@@H]21 | -2.64 | 6.1 |
| Cc1noc(Cl)c1CCC(=O)N1CCCCC1Cn1cccn1 (centres undefined) | 1.35 | -6.37 |
| O=C(CN1CCCCCCC1=O)NCc1ccccn1 | -0.137 | -35.3 |
| O=C(NCC(F)F)N1CCC(n2ccc(C(F)(F)F)n2)CC1 | -6.76 | -7.64 |
